# Test results reported in PMC9911399, “Two distinct binding modes provide the RNA-binding protein RbFox with extraordinary sequence specificity”.
# Substitutions are numbered along the chain they refer to; changes in the protein carry UniProt numbers. Whole data set: some 16,000 sequences, median “ka relative to ugcaugu” near 0.096, cut for the highest 2% near 0.35. The sample as a whole holds a higher share of the highest values than the screen did.
# T1: RBFOX1 RRM RbFoxmut (Fox-RRM*) (Homo sapiens, UniProt Q9NWB1 109-208, R118D;E147R;N151S;E152T)
# T1 sequence: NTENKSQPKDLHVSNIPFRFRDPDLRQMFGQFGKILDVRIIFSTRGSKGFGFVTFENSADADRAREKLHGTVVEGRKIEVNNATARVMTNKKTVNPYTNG
# B1: UCACCUC (DNA:RNA)
# RNA: GGGAGACCGGAAUUCAGAUUGUCCUCACCUCUUAAAUCCCGUCGUAGCCACCA
# DNA 1: CAATCTGAATTCCGGTCTCCC
# DNA 2: TGGTGGCTACGACGGGATT
# B2: AAAAUUC (DNA:RNA)
# RNA: B1 RNA with U25A, C26A, C28A, C29U
# DNA 1: CAATCTGAATTCCGGTCTCCC
# DNA 2: TGGTGGCTACGACGGGATT
# B3: GGUAUGG (DNA:RNA)
# RNA: GGGAGACCGGAAUUCAGAUUGUCCGGUAUGGUUAAAUCCCGUCGUAGCCACCA
# DNA 1: CAATCTGAATTCCGGTCTCCC
# DNA 2: TGGTGGCTACGACGGGATT
# B4: CGUAUGG (DNA:RNA)
# RNA: B3 RNA with G25C
# DNA 1: CAATCTGAATTCCGGTCTCCC
# DNA 2: TGGTGGCTACGACGGGATT
# B5: AGAAUUG (DNA:RNA)
# RNA: B3 RNA with G25A, U27A, G30U
# DNA 1: CAATCTGAATTCCGGTCTCCC
# DNA 2: TGGTGGCTACGACGGGATT
# B6: AGAUUGG (DNA:RNA)
# RNA: B3 RNA with G25A, U27A, A28U
# DNA 1: CAATCTGAATTCCGGTCTCCC
# DNA 2: TGGTGGCTACGACGGGATT
# B7: GAAAUGG (DNA:RNA)
# RNA: B3 RNA with G26A, U27A
# DNA 1: CAATCTGAATTCCGGTCTCCC
# DNA 2: TGGTGGCTACGACGGGATT
# B8: GUAAUGG (DNA:RNA)
# RNA: B3 RNA with G26U, U27A
# DNA 1: CAATCTGAATTCCGGTCTCCC
# DNA 2: TGGTGGCTACGACGGGATT
# B9: GAAUGGG (DNA:RNA)
# RNA: B3 RNA with G26A, U27A, A28U, U29G
# DNA 1: CAATCTGAATTCCGGTCTCCC
# DNA 2: TGGTGGCTACGACGGGATT
# B10: CGAAUGG (DNA:RNA)
# RNA: B3 RNA with G25C, U27A
# DNA 1: CAATCTGAATTCCGGTCTCCC
# DNA 2: TGGTGGCTACGACGGGATT
# B11: AGAAUGG (DNA:RNA)
# RNA: B3 RNA with G25A, U27A
# DNA 1: CAATCTGAATTCCGGTCTCCC
# DNA 2: TGGTGGCTACGACGGGATT
# B12: GGAAUGG (DNA:RNA)
# RNA: B3 RNA with U27A
# DNA 1: CAATCTGAATTCCGGTCTCCC
# DNA 2: TGGTGGCTACGACGGGATT
# B13: GUUAUGG (DNA:RNA)
# RNA: B3 RNA with G26U
# DNA 1: CAATCTGAATTCCGGTCTCCC
# DNA 2: TGGTGGCTACGACGGGATT
# B14: GUAUGGU (DNA:RNA)
# RNA: B3 RNA with G26U, U27A, A28U, U29G, G31U
# DNA 1: CAATCTGAATTCCGGTCTCCC
# DNA 2: TGGTGGCTACGACGGGATT
# B15: GGGCCAA (DNA:RNA)
# RNA: B3 RNA with U27G, A28C, U29C, G30A, G31A
# DNA 1: CAATCTGAATTCCGGTCTCCC
# DNA 2: TGGTGGCTACGACGGGATT
# B16: UUCGUCU (DNA:RNA)
# RNA: B3 RNA with G25U, G26U, U27C, A28G, G30C, G31U
# DNA 1: CAATCTGAATTCCGGTCTCCC
# DNA 2: TGGTGGCTACGACGGGATT
# B17: GGACUAG (DNA:RNA)
# RNA: B3 RNA with U27A, A28C, G30A
# DNA 1: CAATCTGAATTCCGGTCTCCC
# DNA 2: TGGTGGCTACGACGGGATT
# B18: ACCCGUU (DNA:RNA)
# RNA: B1 RNA with U25A, A27C, C29G, C31U
# DNA 1: CAATCTGAATTCCGGTCTCCC
# DNA 2: TGGTGGCTACGACGGGATT
# B19: AUGGCUC (DNA:RNA)
# RNA: B1 RNA with U25A, C26U, A27G, C28G
# DNA 1: CAATCTGAATTCCGGTCTCCC
# DNA 2: TGGTGGCTACGACGGGATT
# B20: UAUUUAA (DNA:RNA)
# RNA: B3 RNA with G25U, G26A, A28U, G30A, G31A
# DNA 1: CAATCTGAATTCCGGTCTCCC
# DNA 2: TGGTGGCTACGACGGGATT
# B21: AGCAGCG (DNA:RNA)
# RNA: B3 RNA with G25A, U27C, U29G, G30C
# DNA 1: CAATCTGAATTCCGGTCTCCC
# DNA 2: TGGTGGCTACGACGGGATT
# B22: GAUGGUU (DNA:RNA)
# RNA: B3 RNA with G26A, A28G, U29G, G30U, G31U
# DNA 1: CAATCTGAATTCCGGTCTCCC
# DNA 2: TGGTGGCTACGACGGGATT
# B23: CGAUGGC (DNA:RNA)
# RNA: B3 RNA with G25C, U27A, A28U, U29G, G31C
# DNA 1: CAATCTGAATTCCGGTCTCCC
# DNA 2: TGGTGGCTACGACGGGATT
# B24: GGAUGGU (DNA:RNA)
# RNA: B3 RNA with U27A, A28U, U29G, G31U
# DNA 1: CAATCTGAATTCCGGTCTCCC
# DNA 2: TGGTGGCTACGACGGGATT
# B25: GAAUGGU (DNA:RNA)
# RNA: B3 RNA with G26A, U27A, A28U, U29G, G31U
# DNA 1: CAATCTGAATTCCGGTCTCCC
# DNA 2: TGGTGGCTACGACGGGATT
# B26: GAUUGGC (DNA:RNA)
# RNA: B3 RNA with G26A, A28U, U29G, G31C
# DNA 1: CAATCTGAATTCCGGTCTCCC
# DNA 2: TGGTGGCTACGACGGGATT
# B27: GAAUGGC (DNA:RNA)
# RNA: B3 RNA with G26A, U27A, A28U, U29G, G31C
# DNA 1: CAATCTGAATTCCGGTCTCCC
# DNA 2: TGGTGGCTACGACGGGATT
# B28: GAGAAAU (DNA:RNA)
# RNA: B3 RNA with G26A, U27G, U29A, G30A, G31U
# DNA 1: CAATCTGAATTCCGGTCTCCC
# DNA 2: TGGTGGCTACGACGGGATT
# B29: GAACCCG (DNA:RNA)
# RNA: B1 RNA with U25G, C26A, U30C, C31G
# DNA 1: CAATCTGAATTCCGGTCTCCC
# DNA 2: TGGTGGCTACGACGGGATT
# B30: CCUUUUU (DNA:RNA)
# RNA: B3 RNA with G25C, G26C, A28U, G30U, G31U
# DNA 1: CAATCTGAATTCCGGTCTCCC
# DNA 2: TGGTGGCTACGACGGGATT
# B31: CGCACUG (DNA:RNA)
# RNA: B3 RNA with G25C, U27C, U29C, G30U
# DNA 1: CAATCTGAATTCCGGTCTCCC
# DNA 2: TGGTGGCTACGACGGGATT
# Target: T1, RBFOX1 RRM RbFoxmut (Fox-RRM*)
# Experiment: EMSA; HiTS-Eq, 1 nM pool, 10 min; buffer printed only for the single-RNA assays: 10 mM Tris pH 7.5, 150 mM NaCl, 3.4 mM EDTA, 0.001% NP-40, 30 C
# Conditions: tags: His6 N-terminal (pET28a); label: 5' 32P
# Summary of the method: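 Purified RbFox RRM (wild type or mutant) was equilibrated for 10 min in 50 µL with 1 nM of a 5′-radiolabelled pool of RNA with 7 randomized nucleotides, its flanks annealed to DNA oligonucleotides, across increasing protein concentrations. Free RNA was separated by 8% native PAGE, excised, reverse-transcribed, PCR-barcoded and sequenced on an Illumina HiSeq 2500. Relative association constants came from read-count changes of each variant against the control reaction, normalised to the cognate motif.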
row,Binder,binding signal
1,B1,0.0699 KA relative to UGCAUGU
2,B2,0.0842 KA relative to UGCAUGU
3,B3,0.419 KA relative to UGCAUGU
4,B4,0.261 KA relative to UGCAUGU
5,B5,0.129 KA relative to UGCAUGU
6,B6,0.125 KA relative to UGCAUGU
7,B7,0.0639 KA relative to UGCAUGU
8,B8,0.0836 KA relative to UGCAUGU
9,B9,0.21 KA relative to UGCAUGU
10,B10,0.72 KA relative to UGCAUGU
11,B11,0.541 KA relative to UGCAUGU
12,B12,0.724 KA relative to UGCAUGU
13,B13,0.123 KA relative to UGCAUGU
14,B14,0.325 KA relative to UGCAUGU
15,B15,0.0698 KA relative to UGCAUGU
16,B16,0.0697 KA relative to UGCAUGU

row,Binder,binding signal
1,B17,0.0756 KA relative to UGCAUGU
2,B18,0.0752 KA relative to UGCAUGU
3,B19,0.111 KA relative to UGCAUGU
4,B20,0.0892 KA relative to UGCAUGU
5,B21,0.113 KA relative to UGCAUGU
6,B22,0.0937 KA relative to UGCAUGU
7,B23,0.101 KA relative to UGCAUGU
8,B24,0.201 KA relative to UGCAUGU
9,B25,0.748 KA relative to UGCAUGU
10,B26,0.145 KA relative to UGCAUGU
11,B27,0.592 KA relative to UGCAUGU
12,B28,0.0893 KA relative to UGCAUGU
13,B29,0.0645 KA relative to UGCAUGU
14,B30,0.0758 KA relative to UGCAUGU
15,B31,0.125 KA relative to UGCAUGU
